Source: PubChem BioAssay (National Center for Advancing Translational Sciences (NCATS))
DT40 TDP1 no CPT – qHTS for Inhibitors of human tyrosyl-DNA phosphodiesterase 1 (TDP1): qHTS in cells in absence of CPT; DT40 Tdp1-/- hTDP1 cells, no CPT, ATP luminescence, 48 h; Potency, µM (series often up to 46.2 µM), actives largely listed as inhibitors; 420,000 compounds, 15% hits; AID 686978, 2013; also: nearly all actives have a fitted effect of over 55% in size
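A cellular qHTS used chicken DT40 cells lacking endogenous Tdp1 but carrying stably transfected human TDP1. Compounds were applied without camptothecin, and cell growth kinetics were judged by ATP-dependent luminescence after ≥48 hr.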
TDP1 cell CPT – qHTS for Inhibitors of human tyrosyl-DNA phosphodiesterase 1 (TDP1): qHTS in cells in presence of CPT; chicken DT40 Tdp1-/-;hTDP1 cells + 20 nM CPT, ATP luminescence, 48 h; Potency, µM (highest dose often 46.2 µM), most hits filed as inhibitors; 420,000 compounds, 12% hits; AID 686979, 2013; also: nearly all actives have a fitted effect of over 55% in size
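Chicken DT40 Tdp1-/- cells complemented with human TDP1, 400 cells/well, exposed to compounds plus 20 nM camptothecin for at least 48 h at 37 C; viability read as ATP content by CellTiter-Glo luminescence.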
IL1B secr inh – qHTS for Inhibitors of Inflammasome Signaling: IL-1-beta AlphaLISA Primary Screen | 360,000 compounds, 4.7% hits | AID 743279, 2014 | activity change, % at 57.5 µM | THP-1 LPS/ATP IL-1B secretion, AlphaLISA, 16 h; active compounds read low; in the data active = activity change below about -50%; inconclusive = mostly about -30% to -49%
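THP-1 cells pretreated 1 hr with compounds (up to 57.5 uM final), then stimulated with LPS (250 ng/mL final) plus ATP (1.25 mM final); secreted IL-1B measured by AlphaLISA after 16 hr, decreased signal indicating inhibition.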
LDHA block – qHTS assay for inhibitors of human lactate dehydrogenase; L-lactate dehydrogenase A chain (Homo sapiens), P00338; purified LDHA, NADH/diaphorase-resazurin fluorescence; active compounds read low; activity change, % (values are at about 110 or 230 µM); 480,000 compounds, 0.15% hits; in the data active = activity change below about -30%; inconclusive = mostly about -25% to -30%
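Remaining NADH was detected by diaphorase (0.133 mg/mL) converting 37 µM resazurin to fluorescent resorufin, read at 0 and 20 minutes. The preceding 5-minute room-temperature reaction used 2 nM LDHA, 0.2 mM sodium pyruvate and 0.06 mM NADH at pH 7.4.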
RORgamma inh – qHTS for inhibitors of ROR gamma transcriptional activity | Nuclear receptor ROR-gamma (Mus musculus), P51450 | Drosophila S2 Gal4-RORgamma UAS-luciferase reporter, 20 h | Potency, µM (highest dose often 53.6 µM), usual class: inhibitors | 310,000 compounds, 5.4% hits | AID 2551, 2010; also: nearly all actives have a fitted effect of over 60% in size
Target sequence (P51450 whole entry, looked up, the tested form may be a part): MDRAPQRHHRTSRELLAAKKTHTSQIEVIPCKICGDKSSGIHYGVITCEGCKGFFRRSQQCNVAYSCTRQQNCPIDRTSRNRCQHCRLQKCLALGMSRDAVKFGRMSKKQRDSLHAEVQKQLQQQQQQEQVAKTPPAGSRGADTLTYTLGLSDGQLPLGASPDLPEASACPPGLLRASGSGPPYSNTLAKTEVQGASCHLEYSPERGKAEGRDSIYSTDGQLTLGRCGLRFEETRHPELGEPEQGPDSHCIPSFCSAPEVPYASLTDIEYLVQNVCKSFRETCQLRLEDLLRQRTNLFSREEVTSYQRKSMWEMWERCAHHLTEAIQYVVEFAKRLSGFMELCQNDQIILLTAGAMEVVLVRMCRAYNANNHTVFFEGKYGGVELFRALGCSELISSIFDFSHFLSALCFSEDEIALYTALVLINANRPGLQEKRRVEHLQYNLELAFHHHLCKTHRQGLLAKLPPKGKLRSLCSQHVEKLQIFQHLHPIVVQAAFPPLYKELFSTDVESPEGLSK
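Luminescence from a UAS-regulated Photinus luciferase reporter in stably transfected Drosophila Schneider cells is measured; decreased signal marks ROR gamma inhibition. Fusion expression is induced by 700 uM copper sulfate for 20 hr.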
Gal4-VP16 FLuc – VP16 counterscreen qHTS for inhibitors of ROR gamma transcriptional activity; 310,000 compounds, 3.5% hits; AID 2546, 2010; Drosophila S2 Gal4-VP16 UAS-luciferase, luminescence, 20 h; Potency, µM (doses to about 53.6 µM), usual class: inhibitors;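 also: Gal4-VP16 expression switched on by copper sulfate through the metallothionein promoter; nearly all actives have a fitted effect of over 50% in size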
Numbers stand for hits; n = inactive; u = inconclusive; x = no result given; ! = not confirmed by another sample; [ ] = another dose, or the depositor's remark. In the library only some 18% were active in any assay of this set; here they are far more common. Unless noted, calls follow the shape of the dose curve; as a rule, active = well fitted curve in the direction sought with a large enough effect; inconclusive = small, poorly fitted or top-dose-only effect, or another doubt; inactive = no such curve, though single readings can be large; an effect the other way counts as inactive or inconclusive.

SMILES | DT40 TDP1 no CPT | TDP1 cell CPT | IL1B secr inh | LDHA block | RORgamma inh | Gal4-VP16 FLuc
C=CCNC(=O)Nc1ccc(Br)cc1Cl | u | n | n | n | n | n
CCn1c2ccccc2c2cc(CN3CCN(Cc4ccccc4Cl)CC3)ccc21 | u | u | x | n | x | x
CCN(c1cccc(C)c1)S(=O)(=O)c1ccc(-c2cc(C)no2)s1 | 2.6µM | 2.9µM | n | n | n | n
Cc1cc(N2CCN(S(=O)(=O)c3ccc(Cl)cc3C(F)(F)F)CC2)nc(C(C)C)n1 | x | x | x | n | x | x
COc1ccc(S(=O)(=O)N2CCCCCC2)cc1N(C)S(=O)(=O)c1ccc(C)cc1 | 13µM | u | n | n | u | u
Cc1ccc(-n2nnnc2SCC(=O)Nc2cc(C)on2)c(C)c1 | n | n | n | n | n | n
CCc1ccc(NC(=O)CSc2nc3ccsc3c(=O)n2C(C)CC)cc1 (stereo not given) | u | u | x | n | x | x
O=C(Nc1ccc(Cc2ccncc2)cc1)C1CCC(N2C(=O)C3CC=CCC3C2=O)CC1 (stereo not given) | 15.8µM | 20.6µM | -70.6 | n | n | n
O=C(COc1ccccc1[N+](=O)[O-])c1ccccc1 | 5.17µM | 3.66µM | n | n | n | n[10 µM]
C#CC[N+](C)(C)CCCCCCCCC | 2.3µM | 2.3µM | -68 | n | n | n
Cc1ccc(S(=O)(=O)c2c(Nc3cc(F)ccc3F)sc(C(=O)c3ccc(F)cc3)c2N)cc1 | 16µM | 21µM | x | n | x | x
O=C(CC(Nc1ccccc1)C(=O)O)c1ccccc1 (stereo not given) | u | u | n | n | 11.2µM | 7.94µM
COc1ccc([N+](=O)[O-])cc1NC(=O)CSc1nc(C)c(C)c(C)n1 | u | u | n | n | n | n
CN1CCC(N(C)S(=O)(=O)c2ccc(NC(=O)Cc3ccc(F)cc3)cc2)CC1 | n | n | n | n | x | x
O=C(CCc1ncc(-c2ccccc2)o1)NCc1ccco1 | x | x | x | n | x | x
CCN(CC)C(=O)CN1CCCN(C(=O)c2cc3ccccc3n2C)CC1 | x | x | x | n | x | x
Cc1ccc(S(=O)(=O)N2CCOCC2)cc1NC(=O)CSc1nnc2cc(C)c3ccccc3n12 | 23µM | u | n | n | n | n
CN1CCC(N(C)CCN(C)C(=O)Nc2ccccc2C(F)(F)F)CC1 | x | x | x | n | x | x
N#Cc1c(N)n[nH]c1CCCNC(=O)c1cc2ccccc2cc1O | x | x | x | n | x | x
Cc1ccc(S(=O)(=O)NCC(=O)N(c2ccccc2)C(C(=O)NCc2ccccc2)c2ccco2)cc1 (stereo not given) | 18.4µM | u | u | n | n | n
CC12CCC=CC1C(c1ccc(F)c(Br)c1)N(Cc1ccccc1)C2=O (stereo not given) | x | x | x | x | n | n
Cc1c(CC(=O)NCc2ccco2)c(=O)oc2c(C)c(O)ccc12 | x | x | x | n | x | x
O=C(Nc1cc(Cl)cc(Cl)c1)c1ccc(S(=O)(=O)C2CCS(=O)(=O)C2)cc1 (stereo not given) | x | x | x | n | x | x
N=c1c2c(-c3ccccc3)c(-c3ccccc3)oc2ncn1CCCN1CCOCC1 | 18µM | 21µM | u | n | u | u
CN(C)CCNC(=O)c1cccc(-c2cc(NC=O)c3ncc(-c4cccc(C(F)(F)F)c4)n3c2)c1 | 5.2µM | 3.3µM | -109 | n | x | x
SMILES | DT40 TDP1 no CPT | TDP1 cell CPT | IL1B secr inh | LDHA block | RORgamma inh | Gal4-VP16 FLuc
Cc1cc(=O)oc2cc(OCC(=O)NCC3(N4CCCCC4)CCCCC3)ccc12 | x | x | x | n | x | x
Cc1cc(C)nc(NS(=O)(=O)c2ccc(N=Cc3c(C)[nH]n(-c4ccccc4)c3=O)cc2)n1 | u | 21µM | n | n | n | n
COc1ccccc1-c1sc2ccccc2c1-c1ccc(OCCN2CCCCC2)cc1 | 14.6µM | 18.4µM | n | n | x | x
O=C(Nc1ccc(Cl)cc1)Nc1cccc(C(=O)O)c1 | n | n | n | n | 3.2µM | 1.4µM
Cc1cc(C)c(O)c(-c2cc(C(=O)NCCc3ccc(S(N)(=O)=O)cc3)[nH]n2)c1 | 9.2µM | n | -51 | n | n | n
Cc1c(NC(=O)c2ccc(COc3ccc4ccccc4c3)o2)c(=O)n(-c2ccccc2)n1C | 23.1µM | u | n | n | n | n
O=C(N/N=C/c1cccc(O)c1)c1ccc2c(c1)OCCO2 | n | n | n | n | 3.16µM | 6.31µM
O=C(c1ccncc1)N1N=C(C2CCCCC2)CC1(O)C(F)(F)F (stereo not given) | 4.6µM | 2.9µM | n | n | n | u
CC[C@H](C)[C@H]1O[C@]2(CC[C@@H]1C)C[C@@H]1C[C@@H](C/C=C(\C)[C@@H](O[C@H]3C[C@H](OC)[C@@H](O[C@H]4C[C@H](OC)[C@@H](O)[C@H](C)O4)[C@H](C)O3)[C@@H](C)/C=C/C=C3\CO[C@@H]4[C@H](O)C(C)=C[C@@H](C(=O)O1)[C@]34O)O2 | u | 10.6µM | x | x | x | x
COc1ccc(C(=O)Nc2cc(Cl)ccc2OC(=O)c2ccc(OC)cc2)cc1 | u | u | n | n | n | n
Cc1nc(NC(C)C)sc1C(=O)NCc1ccncc1 | x | x | x | n | x | x
CN(Cc1ccc(Cl)cc1Cl)c1ccc(S(N)(=O)=O)cn1 | x | x | x | n | x | x
COc1ccc(OCCNc2cc(N3CCCCC3)ccc2[N+](=O)[O-])cc1 | 23µM | 18µM | u | n | n | n
O=C(Cc1c(F)cccc1Cl)NCc1cccnc1N1CCOCC1 | x | x | x | n | x | x
CC(C)(C)NC(=O)C(=O)N/N=C/c1cccs1 | n | n | n | n | u | n
Cc1cnc(NC(=O)C2CC(=O)N(c3cccc(Cl)c3)C2)s1 (stereo not given) | 5.8µM | 7.3µM | n | n | n | n
COc1ccccc1NC(=O)C(=O)NNS(=O)(=O)c1ccc2ccccc2c1 | 26µM | 23µM | n | n | n | n
CCCCNC(=S)N(C)/N=C/c1c(F)c(F)c(F)c(F)c1F | u | n | -104.3 | n | n | n
O=C(O)c1ccccc1NS(=O)(=O)c1cccc2nsnc12 | n | n | n | n | n | n
CC1=C(C(=O)OCc2ccc3c(c2)OCO3)C(c2ccccc2OCc2ccccc2)NC(=O)N1 (stereo not given) | 26µM | u | -50 | n | n | n
O=c1[nH]nc(-c2ccc(F)cc2)cc1-c1ccccc1 | n | u | -72 | n | n | n
CC(C)(C)c1ccc2c(c1)OC(C(=O)N/N=C\c1ccccn1)CO2 (stereo not given) | u | u | u | n | u | 18µM
COC(=O)c1cc2cc3ccccc3nc2s1 | x | x | x | n | x | x
Cc1ccc(C(=O)NN2CCOCC2)cc1[N+](=O)[O-] | n | n | n | n | n | n
CCOC(=O)CNC(=O)c1cc2c(=O)[nH]c3ccc(C)cc3c2s1 | n | n | n | n | n | n
Cc1ccc(NC(=O)N2CCN(S(=O)(=O)c3cc4c(cc3Cl)NC(=O)C(C)O4)CC2)cc1C (stereo not given) | x | x | x | n | x | x
